Results as given in PubChem BioAssay AID372 (MTDP, 2006).
In all, about 100,000 compounds went through this assay and about 770 (0.77%) were called active. Only a selection was taken, and actives are over-represented in it overall. Unmarked numbers belong to inactive results. Cut-off read from the data, not from the text of the source: active = inhibition above about 50%; inactive = the rest.

Each molecule was assayed against Gag-Pol polyprotein (Human immunodeficiency virus type 1 group M subtype B (isolate HXB2)) (UniProt P04585) (assay: RNase H inhibition, HIV 1 Gag Pol polyprotein, FRET biochemical assay, screening (AID 372)). Settings: HIV-1 RT RNase H, FRET RNA/DNA substrate fluorescence; at 10 µM; stronger effect = higher value.

Structure (SMILES) | inhibition
O=C(NC(=S)Nc1ccccc1[N+](=O)[O-])c1ccc(-c2ccccc2)cc1 | 13%
O=C(Nc1ccc(-c2nc3ccc(NC(=O)c4ccccc4)cc3[nH]2)cc1)c1ccccc1 | 4%
CCN1C(=O)C(=Cc2ccc(O)cc2)C(=O)NC1=S | 4%
COc1ccc(OC)c(CNCc2ccc3c(c2)OCO3)c1 | 6%
Clc1cccc(Cl)c1OCCCN1CCCC1 | 7%
Cc1ccc(C(=O)Nc2ccc(F)cc2F)cc1[N+](=O)[O-] | 18%
Cc1ccc(/C=C2\SC(=S)N(CCC(=O)Nc3cc(Cl)cc(Cl)c3)C2=O)cc1 | 14%
Cc1nc(SCC(=O)c2ccc(O)c(O)c2)c(C#N)c(CC(C)C)c1C(N)=O | 51% (active)
COc1ccc(C2CC(=O)C3=C(C2)Nc2ccccc2NC3c2cccc(Cl)c2Cl)cc1OC (configuration not stated) | 16%
COc1ccc(CCNC(=O)c2ccc(C#Cc3ccccc3)cc2)cc1OC | 8%
NC(N)=NS(=O)(=O)c1ccc(NC(=S)Nc2ccccc2)cc1 | 6%
O=C1NC(=S)N(c2ccc(Cl)cc2)C(=O)/C1=C/c1cccn1-c1ccccc1 | 4%
O=C(O)CCCCCN1C(=O)/C(=C/c2ccc(O)c(O)c2)SC1=S | 53% (active)
CSc1nc(C)c(C(C)=O)cc1C#N | 13%
Cc1ccccc1NC(=O)c1cc(S(=O)(=O)Nc2ccc(Br)cc2)ccc1Cl | 10%
Cc1nnc(N/N=C/c2cccc([N+](=O)[O-])c2)[nH]c1=O | 8%
Cc1sc(NC(=O)COc2ccc(Cl)cc2Cl)c(C(N)=O)c1C | 9%
O=C(Cn1cc(/C=C2/C(=O)NC(=S)N(c3ccccc3F)C2=O)c2ccccc21)Nc1ccccc1 | 47%
Cc1ccccc1C(=O)Nc1ccc2c(c1)C(=O)c1ccccc1C2=O | 18%
O=C(Nc1ccc(S(=O)(=O)N2CCCCC2)cc1)c1ccccc1Cl | 57% (active)
CCOc1ccc(C(=O)Nc2cccc(-c3nc4cc(C)c(C)cc4o3)c2)cc1[N+](=O)[O-] | 11%

Structure (SMILES) | inhibition
O=C(Nc1ccc2oc(-c3ccc(F)cc3)nc2c1)c1ccc2c(c1)OCCO2 | 51% (active)
COc1cc(OC)c(OC)cc1CN1CCN(Cc2ccccn2)CC1 | 5%
C=CCN1C(=O)/C(=C\c2ccc(-c3ccc(Br)cc3)o2)C(=O)NC1=S | 32%
N#C/C(=C\c1cc(Br)c(O)c(Br)c1)C(=O)Nc1ccccc1Br | 14%
Cc1nnc(SCC(=O)NC(C)c2ccccc2)[nH]c1=O (configuration not stated) | 0%
O=[N+]([O-])c1ccc(N/N=C/c2cc([N+](=O)[O-])ccc2O)cc1 | 10%
CCOC(=O)C1=C(C)N=c2s/c(=C/c3ccc(-c4cc([N+](=O)[O-])ccc4OC)o3)c(=O)n2C1c1cccs1 (configuration not stated) | 8%
O=C1S/C(=C/c2ccccc2)C(=O)N1CNc1ccc(I)cc1 | 3%
CCCOc1ccc(/C=C2/C(=O)NC(=O)N2C(C)=O)cc1OC | 0%
CCOC(=O)c1ccc(-c2ccc(/C=C3/C(=O)NC(=O)N(Cc4ccco4)C3=O)o2)cc1 | 34%
COc1cc(NC(=O)c2cc(Cl)ccc2OC)ccc1NC(=O)c1cc2ccccc2o1 | 55% (active)
Cc1c(OCc2c(F)cccc2Cl)ccc2c3c(c(=O)oc12)CCC3 | 0%
O=C(COc1ccc(Cl)cc1)Oc1ccc2c(c1)oc(=O)c1ccccc12 | 54% (active)
CCc1ccc(C=NC23CN4CN(CN(C4)C2)C3)s1 | 5%
Cc1ccccc1S(=O)(=O)N=C1C=CC(=O)C(Cl)=C1 | 11%
CCOc1ccc(C(=O)NC(=S)Nc2ccc(Br)cn2)cc1Cl | 56% (active)
O=C(N/N=C/c1ccccc1[N+](=O)[O-])c1ccccc1 | 28%
Oc1c(Br)cc(Br)cc1/C=N/Nc1nnc2c(n1)[nH]c1ccccc12 | 2%
COc1ccc(CNC(=O)C(=O)Nc2cc(C)ccc2OC)cc1 | 30%
Cc1cccc(NC(=O)c2cccnc2)c1 | 13%
Cc1c(O)ccc(C(=O)Cc2ccccc2Cl)c1O | 10%

Structure (SMILES) | inhibition
COc1cc(-c2csc(/C(C#N)=C/Nc3cccc(F)c3)n2)ccc1O | 57% (active)
O=C(N1CCN(c2c(F)c(F)c(C(F)(F)F)c(F)c2F)CC1)C12CC3CC(CC(C3)C1)C2 | 7%
O=C1/C(=C\c2ccc(O)c(O)c2)SC(=S)N1c1cccc(C(F)(F)F)c1 | 48%
CCOc1ccc(NC(=O)c2ccc(-c3ccc([N+](=O)[O-])cc3OC)o2)cc1 | 36%
O=C1S/C(=C/c2ccc(Br)cc2)C(=O)N1c1ccccc1 | 0%
O=C(c1ccc(Cl)cc1)c1ccc(N2CCOCC2)c([N+](=O)[O-])c1 | 16%
NNC(=O)COc1cccc2ccccc12 | 1%
O=C(O)c1ccc(-c2ccc(/C=C3/SC(=O)N(c4ccccc4)C3=O)o2)cc1 | 15%
COc1cccc2cc(-c3csc(Nc4ccccc4C)n3)c(=O)oc12 | 20%
CCN1C(=O)/C(=C2\SC(=S)N(CC(=O)O)C2=O)c2ccccc21 | 7%
CC1(C)NC(=O)N(CC(O)CN(c2cccc([N+](=O)[O-])c2)S(=O)(=O)c2ccccc2)C1=O (configuration not stated) | 0%
C=CCn1c(=O)c(C(=O)NCCCO)c(O)c2ccccc21 | 11%
CCc1c(C)sc(NC(=O)C2CCCO2)c1C(N)=O (configuration not stated) | 0%
Cc1ccccc1N1C(=O)c2ccc(-c3nc4ccccc4c(=O)o3)cc2C1=O | 2%
O=C(Nc1nc2ccc3ccccc3c2s1)c1ccc(C(=O)c2ccccc2)cc1 | 18%
O=C(NCc1ccccn1)C(=O)Nc1ccc(Oc2ccccc2)cc1 | 54% (active)
O=[N+]([O-])c1ccc(Cl)c(S(=O)(=O)Nc2ccccn2)c1 | 0%
COc1ccc(/C=C/C(=O)N2c3ccc(C)cc3-c3c(ssc3=S)C2(C)C)cc1OC | 57% (active)
COc1ccc(C(=O)NC(=S)Nc2ccc([N+](=O)[O-])cc2C)cc1Cl | 18%
O=C(Nc1ccc(Nc2ccccc2)cc1)c1cccc2ccccc12 | 50% (active)
